aSyn 5UTR act: Activators working through SNCA 5'UTR binding (MLPCN) | alpha-synuclein 5'UTR reporter, activators screen | activity score, % (tested at 7.5 µM), hits read low | hit rate 7.1% among 300,000 | AID 1814; in the data active = activity score below about -60%
* = called active by the depositor. The list is a sample of the results.

SMILES	aSyn 5UTR act
COC(=O)c1ccc(COc2ccc(C)c(C)c2)o1	-198*
Cc1ccc(C(=O)c2cc([N+](=O)[O-])ccc2N2CCCCC2)c(C)c1	69
Cc1ccc(C(=O)NC2CCCCCC2)cc1S(=O)(=O)N1CCOCC1	-70*
COc1ccc(-c2nc3cc([N+](=O)[O-])ccc3o2)cc1	-231*
Cc1ccccc1NC(=O)Nc1ccccn1	-111*
Oc1cccc2ccc(Nc3ccccn3)nc12	98
Cc1oc(-c2ccc(-c3ccccc3)cc2)nc1CN(CCO)C(C)C	-182*
O=C(/C=C/c1c(F)cccc1Cl)Nc1ncccn1	-228*
COc1cccc(-c2csc(NC(C)=O)n2)c1	-181*
CC(C)CC(=O)NC(=S)Nc1sc2c(c1C(N)=O)CCC2	-100*
CC(C)c1ccc(C(=O)Nc2ccc(CN3CCOCC3)cc2)cc1	-68*
Cc1cc(C)c2nc(NCc3ccccc3O)sc2c1	-118*
Cn1nc(C(=O)Nc2nc3ccccc3[nH]2)c2ccccc2c1=O	-144*
O=C(Nc1ccc2c(c1)C(=O)OC2)c1ccc(Cl)cc1Cl	-75*
COc1ccc(Oc2nccc(-c3ccc(F)cc3)c2C#N)cc1	-82*
C/C(=N\NC(=O)c1ccc2c(c1)OCCO2)c1ccccc1	73
O=C(c1ccccc1)c1coc2c1C(=O)c1ccccc1C2=O	-80*
CC(=O)N(/N=C1/C(=O)Nc2ccccc21)c1ccccc1	-114*
Cc1ccn2cc(-c3cnoc3C)nc2c1	-97*
Cc1cccnc1NC(=S)NCCc1ccccc1	-155*
CCc1cc(C(=O)Nc2ccc(OC)nc2)sc1C	-95*
CC1(C)CC(=O)C(N=Nc2ccc(-c3ccccc3)cc2)=C(O)C1	-84*
O=C(CSc1nc2ccccc2[nH]1)c1ccc2c(c1)OCO2	-140*
Cc1ccc(C)c(OCCn2nnc3ccccc32)c1	-70*
CCc1ccc2nc(NC(=O)c3ccc4c(=O)[nH]c(CN5CCOCC5)nc4c3)sc2c1	-107*
SMILES	aSyn 5UTR act
Clc1ccccc1-c1nnc(-c2ccccc2Cl)o1	-158*
Cc1c(CCC(=O)N2CCC[C@H]2C(=O)O)c(=O)oc2cc3oc4c(c3cc12)CCCC4	77
CCOC(=O)c1cccc(S(=O)(=O)N(CCO)Cc2cc3cc(OC)c(OC)cc3[nH]c2=O)c1	-72*
C(=N/Nc1nc(-c2ccccc2)cc(-c2ccccc2)n1)/c1cccnc1	-121*
CCOC(=O)C1CCN(C(=O)c2cc(COc3ccc(OC)c4ccccc34)on2)CC1	-124*
Cc1c(C(=O)Nc2ccc(Br)cc2)cnn1C	-112*
COc1ccc(C(=O)Nc2ccc(Oc3nc(C)nc4sc(-c5ccccc5)cc34)cc2)cc1OC	-120*
CCOc1ccc(NC(=O)c2cccc3ccccc23)cc1	-318*
O=C(Nc1nnc(-c2ccccc2)s1)c1ccc(F)cc1	-89*
CCCC(=O)N=C1SC2CS(=O)(=O)CC2N1c1ccc(-c2nc3ccc(C)cc3s2)cc1 (centres undefined)	-132*
Cc1cccnc1Nc1nc(-c2ccc(O)c(O)c2)cs1	-232*
O=C(Nc1sc2c(c1C(=O)O)CCC2)c1ccco1	-62*
Nc1nnc(-c2cc3ccccc3oc2=O)s1	-116*
CN(C)c1ccc(NC(=O)Nc2ccc3snnc3c2)cc1	-115*
COc1ccc(-c2oc3ccccc3c2C(=O)OCc2ccccc2)cc1	-102*
O=C(Nc1cccc(Cl)c1)c1cnn2cccnc12	-202*
Cc1cc(CC(C)C)n(-c2nc3ccccc3c(=O)n2OCc2ccccc2)n1	-75*
CN(C)C(=O)c1cc(-c2ccccc2)no1	-80*
O=C(NCC1CCCO1)c1cc(-c2ccccc2)on1 (centres undefined)	-362*
O=C(NNC(=S)NC1CCCCC1)c1ccc2c(c1)OCO2	-78*
Cc1sc(NC(=O)/C=C/c2ccco2)c(C(=O)O)c1C	-118*
Cc1ccc(S(=O)(=O)Nc2nc3ccccc3nc2NCc2ccco2)cc1	-180*
CC(=O)c1ccc(NC(=O)c2cc(Cl)sc2Cl)cc1	-156*
Cc1sc(NC(=O)C2CCCCC2)c(C#N)c1-c1ccccc1	-237*
NC(=O)c1c(NC(=O)c2ccccc2F)sc2c1CCCC2	-170*
SMILES	aSyn 5UTR act
COc1ccccc1C(=O)NNC(=O)c1cccc(Cl)c1	-66*
O=C(NC(CSCc1ccccc1)C(=O)N/N=C/c1ccc(O)cc1O)c1ccc([N+](=O)[O-])cc1 (centres undefined)	84
CCOC(=O)c1ccc(-c2ccc3[nH]c4ccccc4c(=O)c3c2)cc1F	-81*
COc1ccc2oc(C(=O)NCCC(C)C)c(C)c2c1	-143*
O=C(NCc1ccco1)C(=O)NCc1ccccc1Cl	-71*
O=c1c(-c2cnn(-c3ccccc3)c2)coc2cc(O)ccc12	-156*
Cc1cc(C(=O)Nc2sc3c(c2C#N)CCCCC3)cs1	-94*
CC(C)(C)c1ccc(C(=O)NCC(=O)N2CCCC2)cc1	-74*
Cn1c(CCNC(=O)c2ccco2)nc2cc(NC(=O)c3ccccc3)ccc21	-91*
Nc1nc2c(C(=O)N3CCOCC3)nnn2c2ccccc12	-66*
Cc1ccc(C(C)(C)NC(=O)C2CCC(=O)N(C3CCCCCC3)C2)cc1 (centres undefined)	-147*
Cc1c(CC(=O)N[C@H](C(=O)O)C(C)C)c(=O)oc2cc3c(cc12)CCC(C)(C)O3	-110*
Fc1cc(Cl)c(OCc2noc(-c3ccsc3)n2)c(Cl)c1	-81*
O=[N+]([O-])c1cc(/C=N/N/C(=N/c2ccccn2)c2ccccn2)ccc1O	-91*
O=C1CC(c2ccccc2F)c2cc3c(cc2N1)CCC3 (centres undefined)	65
c1cnc(SCCCOc2ccc3ccccc3c2)nc1	-68*
Cc1cccc(NC(=O)c2cccc(OC(=S)N3CCOCC3)c2)c1C	-66*
CCOC(=O)c1c(C)[nH]c(N=Nc2ccccc2C)c1C	-213*
O=C(CSC1=NCCS1)Nc1nc2ccccc2s1	-154*
COc1cccc(NC(=O)C(=O)NCC2CCCN2S(=O)(=O)c2ccccc2)c1 (centres undefined)	-216*
O=C(Nc1ccc2c(c1)CCC2)c1cccs1	-145*
C/C(=N\N=C\c1ccccc1)c1nnn(-c2nonc2N)c1C	-82*
Cc1ccc(Nc2nc(Cl)nc(NC(C)(C)C)n2)cc1	-154*
CCCSc1nsc(NC(=O)CCC)n1	-142*
O=C(N/N=C/c1ccc[nH]1)c1sc2ccccc2c1Cl	-105*
SMILES	aSyn 5UTR act
O=c1c2ccccc2sc2ccc(C#CC3(O)CCCCC3)cc12	104
O=C(c1ccc2c(c1)OCCCO2)c1cccs1	-118*
Cc1cccc(N2Cc3ccc(Br)cc3C2)c1	-125*
N/C(=N\OC(=O)c1ccccc1)c1cccnc1	-128*
O=C(NC(=S)Nc1ccc2c(c1)OCCO2)c1ccco1	-114*
CSc1nsc(SCC(=O)Nc2nc3ccc(C)cc3s2)n1	-84*
CCOc1ccc(C(=O)CSc2nnc3ccccn23)cc1	-154*
CCOC(=O)c1c(NC(=O)CSc2nc3ccccc3o2)sc(C(C)=O)c1C	-63*
Cc1cc(C)c2c(c1)C(=O)/C(=C/c1ccc(C(=O)O)cc1)CC2	-79*
Cc1ccc2[nH]c(C(=O)Nc3ccc(F)cc3)cc2c1	-142*
Cc1c(C=O)c2cc(OCc3ccccc3)ccc2n1C	-76*
N=c1oc2ccc(Cl)cc2cc1C(=O)Nc1ccc(F)cc1	-68*
